# Screening results as filed in PubChem.
# TbPYK inhibitor = inhibitors of Trypanosoma brucei pyruvate kinase | Q57TT1 | TbPYK enzyme, Kinase-Glo Plus ATP luminescence, 45 min | Potency, µM (top dose mostly 76.8 µM), for inactives: at the top dose activity, negative = inhibition, most hits filed as inhibitors | actives 0.12% (n = 410,000) | AID 624173; further: on the % scale 0 is the no-effect control and ±100 the full control effect; nearly all actives have a fitted effect of over 50% in size
#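 Screened from lowest to highest concentration, compounds were pinned into TbPYK/substrate mixtures, and ADP (130 uM final) was added. Plates sat at room temperature for 45 min prior to Kinase-Glo Plus detection by luminescence.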
# LmPK inh = blocks Leishmania mexicana pyruvate kinase activity | actives 0.37% (n = 290,000) | AID 1721 | purified LmPK, Kinase-Glo ATP luminescence, 1 h | Potency, µM (highest dose often 57.5 µM), for inactives: top-dose activity change, negative = inhibition, actives largely listed as inhibitors | Q27686; further: on the % scale 0 is the no-effect control and ±100 the full control effect
#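 In 50 mM imidazole pH 7.2 with 7 mM MgCl2, LmPK (0.1 nM) turned over PEP (0.5 mM) and ADP (0.1 mM) for 1 h at room temperature. Luciferase read-out of ATP.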
# Sm TGR block = inhibitors of Schistosoma mansoni thioredoxin glutathione reductase; Q962Y6; Potency, µM (series often up to 114 µM), inactives show at the top dose activity change, negative = inhibition, most hits filed as inhibitors; AID 485364; actives 3% (n = 360,000); purified TGR, DTNB reduction, TNB absorbance 405 nm; further: on the % scale 0 is the no-effect control and ±100 the full control effect; nearly all actives have a fitted effect of over 60% in size
#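 Kinetic colorimetric format: TGR-catalysed, NADPH-driven DTNB reduction monitored via TNB absorbance. Enzyme dispensed at 20 nM; compound exposure 15 min at room temperature before reaction start.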
# RE007 growth inh = less growth of the S. pombe RE007 Vpr strain; actives 0.21% (n = 360,000); AID 651644; S. pombe RE007 Vpr strain, BacTiter-Glo ATP luminescence, 24 h; Potency, µM (titrated, usually from 92.2 µM), for inactives: at the top dose activity change, negative = less growth, usual class: inhibitors; active means well fitted falling curve with a large enough effect; inconclusive means small, poorly fitted or top-dose-only effect; inactive means no such curve, though single readings can be large or run the other way; further: on the % scale 0 is the no-effect control and ±100 the full control effect; nearly all actives have a fitted effect of over 50% in size
#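 Fission yeast RE007 carrying one integrated HIV-1 vpr copy, seeded at OD 0.01 in PMG+AL medium with 23 nL pinned compound. Grown 24 h at 30 degrees; viability read by BacTiter-Glo luminescence after 5 min.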
# FBPA Giardia inh = blocks Giardia fructose-bisphosphate aldolase activity; Potency, µM (titrated, usually from 59.6 µM), for inactives: top-dose activity, negative = inhibition, most hits filed as inhibitors; actives 0.71% (n = 290,000); AID 2451; purified Giardia FBPA; A8B2U2; further: on the % scale 0 is the no-effect control and ±100 the full control effect; nearly all actives have a fitted effect of over 55% in size
# Target sequence (A8B2U2 whole entry, looked up): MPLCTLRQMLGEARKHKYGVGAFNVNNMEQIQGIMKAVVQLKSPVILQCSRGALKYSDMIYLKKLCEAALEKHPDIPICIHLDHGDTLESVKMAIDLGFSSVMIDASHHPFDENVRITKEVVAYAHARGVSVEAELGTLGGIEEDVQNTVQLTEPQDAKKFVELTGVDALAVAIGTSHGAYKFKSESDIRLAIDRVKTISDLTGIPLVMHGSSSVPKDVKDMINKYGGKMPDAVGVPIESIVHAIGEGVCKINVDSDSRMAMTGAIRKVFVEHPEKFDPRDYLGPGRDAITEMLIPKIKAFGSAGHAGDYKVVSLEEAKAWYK
#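 Giardia FBPA (40 nM reagent) was preincubated 10 min at RT with compound (up to 57.5 uM final), then substrate plus GAPDH/TPI/NAD/arsenate coupling system with diaphorase/resazurin was added; resorufin fluorescence (525/598 nm) was read after 20 min.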
# NS1 inh = inhibitors of influenza NS1 protein function; Potency, µM (doses to about 46.1 µM), without a hit: top-dose activity, positive = more growth; actives 0.4% (n = 270,000); calls by dose curve; further: actives are rising curves; nearly all actives have a fitted effect of over 50% in size
#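 Recovery from NS1-induced slow growth read by OD600 in budding yeast switched to galactose assay medium (pH 6.0, -URA) at 1:100 dilution. Compound 23 nl per well; the matching strain lacking NS1 serves as control.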
# An asterisk follows results filed as active; ? = inconclusive; . = no result given; [ ] = dose if it differs, or a comment. Compounds with a hit are over-represented: about 3.5% of the library has one in this group of screens. Unless noted, the call rests on the fitted dose curve; in most records, active means well fitted curve in the direction sought with a large enough effect; inconclusive means small, poorly fitted or top-dose-only effect, or another doubt; inactive means no such curve, though single readings can be large; an effect the other way counts as inactive or inconclusive. Potency means the concentration at half of the fitted maximal effect.
SMILES,TbPYK inhibitor,LmPK inh,Sm TGR block,RE007 growth inh,FBPA Giardia inh,NS1 inh
CCN(CC)c1ccc2nc3ccc(N)cc3[n+](-c3ccccc3)c2c1,?,.,-31%,22µM*,.,.
CCCCSCCCNC(=O)c1cn(CC)c2ccc(S(=O)(=O)N(C)C3CCCCC3)cc2c1=O,-11%,.,-1%,.,.,.
CCCN(c1ccccc1F)S(=O)(=O)c1cc(-c2cc(C)no2)ccc1C,-10%,.,5%,.,.,.
COC(=O)c1ccc(-n2c(/C=C\c3cccc(Br)c3)nc3ccccc3c2=O)cc1,-4%,.,2%,.,.,.
Cc1cccc(Cn2cc3c(=O)n(CC(=O)Nc4ccc(C)c(F)c4)nc-3c3cc(F)ccc32)c1,-1%,.,0%,.,.,.
CC(=O)Nc1ccc(S(=O)(=O)NC2=C(N3CCN(C)CC3)C(=O)c3ccccc3C2=O)cc1,-10%,-6%,?,-5%,0.71µM*,7%
COC(=O)C1=C(C)OC(N)=C(C#N)C1c1c(C)nn(-c2ccccc2)c1Cl (stereo not drawn),-6%,5%,-9%,7%,-13%,-4%
O=C1C(Nc2cccc(O)c2)=C(N2CCCCC2)C(=O)c2ccccc21,-23%,-3%,10µM*,-28%,?,-4%
COc1cc(-c2noc(C)c2C#Cc2ccccn2)cc(OC)c1OC,-4%,7%,35µM*,-13%,-5%,-11%
Nc1nc(CCl)nc(Nc2ccc3ccccc3c2)n1,10%,-5%,16µM*,13%,-24%,2%
O=C(O)CC/C(=N\Nc1ccc([N+](=O)[O-])cc1S(=O)(=O)N1CCOCC1)c1cccs1,-17%,5%,40µM*,-6%,-13%,-1%
CC(=O)c1cc2c(cc1NC(=O)CCn1cccc1)OCO2,-4%,4%,35µM*,-13%,-5%,-12%
COc1ccc(N(C(=O)c2cnccn2)C(C(=O)NCc2ccccc2)c2ccc(O)cc2)cc1 (stereo not drawn),2%,-5%,28µM*,-13%,2%,3%
COc1ccccc1-c1nc(CNC(=O)NC2CCCCC2)c(C)o1,2%,.,-1%,.,.,.
C/C(=N/NC(=O)c1cc(C2CC2)[nH]n1)c1cccs1,-5%,22µM*,-21%,11%,1%,-5%
Cc1ccsc1C(=O)Nc1ccc2c(c1)OCCO2,?,16µM*,-1%,-24%,-8%,5%
O=C(CCCCCn1c(=O)c2sccc2n(CC(=O)Nc2cc(C(F)(F)F)ccc2Cl)c1=O)NCc1ccccc1Cl,-10%,.,0%,.,.,.
N#Cc1c(SCC(=O)Nc2cccc(C(F)(F)F)c2)sc2c(O)cc(=O)[nH]c12,-29%,5%,32µM*,6%,-14%,11%
O=C(Nc1ccc(Cl)cc1)C(Cl)C(=O)c1ccccc1 (stereo not drawn),?,-1%,?,11µM*,-2%,-44%
COc1cccc(C(=O)N(Cc2nc(-c3ccc(Cl)cc3)no2)C(C)C)c1OC,1%,.,11%,.,.,.
CCN(CC)C(=O)C1CCCN(c2ncnc3c2c(-c2ccccc2)cn3-c2cccc(C)c2)C1 (stereo not drawn),4%,.,-1%,.,.,.
O=C(CN(CCc1ccccc1)C(=O)CNS(=O)(=O)c1ccccc1)NCc1ccco1,-4%,-1%,0%,10%,-2%,-5%
Cc1ccc(-c2sc(-c3cccnc3)nc2CC(=O)O)cc1,-1%,-2%,40µM*,20%,7%,.
Oc1ccc(CNc2cccc(F)c2F)c2cccnc12,.,.,0.11µM*,.,.,.
O=C(NCCCc1nc2ccccc2n1Cc1cccc(Cl)c1)c1ccco1,1%,.,-18%,.,.,.
O=C(COc1ccccc1)NCCc1csc(-c2cccc(F)c2)n1,1%,.,0%,.,.,.
O=C(CSC1=Nc2ccccc2C2=NC(CCC(=O)NC3CCCCC3)C(=O)N12)Nc1cccc(C(F)(F)F)c1 (stereo not drawn),-7%,.,2%,.,.,.
Cc1ccc(CNC(=O)C2CCCN(S(=O)(=O)c3cn(C)cn3)C2)cc1 (stereo not drawn),-3%,.,3%,.,.,.
